From PubChem BioAssay
Pin1 inhibitor – qHTS Assay to Find Inhibitors of Pin1 | Potency, µM (top dose mostly 115 µM), inactives show at the top dose activity, negative = inhibition, actives largely listed as inhibitors | Peptidyl-prolyl cis-trans isomerase NIMA-interacting 1 (Homo sapiens), Q13526 | Pin1 FP peptide displacement, HiFluor488, 10 min | hit rate 0.009% among 390,000 | AID 504891, 2011; active = well fitted inhibition curve with a large enough effect in the polarisation, with a control signal flat, not every such curve was filed as active; inconclusive = small, poorly fitted or top-dose-only effect, or effect the other way, or a change in a side signal; inactive = no such curve, though single readings can be large or run the other way; the % refers to the polarisation; also: potency is read from the fitted curve at half-maximal effect
Target sequence (Q13526 whole entry, looked up): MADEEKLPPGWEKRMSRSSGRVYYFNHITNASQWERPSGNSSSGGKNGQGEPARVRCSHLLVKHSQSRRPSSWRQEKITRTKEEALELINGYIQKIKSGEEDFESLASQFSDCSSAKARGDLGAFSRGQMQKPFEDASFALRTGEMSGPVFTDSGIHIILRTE
PI5P4Ka inh – qHTS for Inhibitors of phosphatidylinositol 5-phosphate 4-kinase (PI5P4K) | Phosphatidylinositol 5-phosphate 4-kinase type-2 alpha (Homo sapiens), P48426 | PI5P4Kalpha enzyme, ADP-Glo luminescence, 60 min; hits give low values | max response, % | hit rate 1.2% among 330,000 | AID 652105, 2013; active = max response of -50% or lower; inconclusive = between -30% and -50%; inactive = -30% or higher; also: value at the top dose of about 77 µM
Target sequence (P48426 whole entry, looked up): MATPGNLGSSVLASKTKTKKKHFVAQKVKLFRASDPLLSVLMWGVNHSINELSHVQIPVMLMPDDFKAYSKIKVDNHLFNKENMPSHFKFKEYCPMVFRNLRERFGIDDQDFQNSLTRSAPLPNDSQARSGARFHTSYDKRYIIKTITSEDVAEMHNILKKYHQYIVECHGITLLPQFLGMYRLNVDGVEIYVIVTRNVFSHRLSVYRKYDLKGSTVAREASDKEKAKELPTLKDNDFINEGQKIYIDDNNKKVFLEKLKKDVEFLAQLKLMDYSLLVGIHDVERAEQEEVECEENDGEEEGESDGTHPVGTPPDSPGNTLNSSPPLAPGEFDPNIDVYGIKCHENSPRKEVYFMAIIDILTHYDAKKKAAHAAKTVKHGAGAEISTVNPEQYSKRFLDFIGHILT
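Compounds were pin-transferred onto PI5P4Kalpha and substrate in HEPES pH 7.4 buffer with EGTA, CHAPS and 5% DMSO. ATP (5 microM final) started the reaction, which ran 60 minutes at room temperature before ADP-Glo detection.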
Tb PGK inh – qHTS Assay to Find Inhibitors of Phosphoglycerate Kinase | PGK/GAPDH coupled, Kinase-Glo luminescence, 60 min | Potency, µM (doses to about 57.5 µM), for inactives: top-dose activity change, negative = inhibition, hits mostly inhibitors | Phosphoglycerate kinase, glycosomal (Trypanosoma brucei brucei), P07378 | hit rate 0.043% among 380,000 | AID 602233, 2012; also: potency is read from the fitted curve at half-maximal effect; nearly all actives have a fitted effect of over 60% in size
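Recombinant glycosomal PGK reaction used 1,3-bisphosphoglycerate generated in-well by GAPDH (100nM final) in 100mM TEA pH 7.6, 5mM MgCl2, 0.01% Tween-20. After 60 minutes at room temperature, ATP was read by Kinase-Glo Plus luminescence end-point.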
PI4K2A inh – qHTS for small molecular inhibitors of PI4K2A | hit rate 0.13% among 420,000 | activity change, negative = inhibition, % at 76.9 µM | purified PI4K2A, ADP-Glo luminescence, 1 h; hits give low values | Phosphatidylinositol 4-kinase type 2-alpha (Homo sapiens), Q9BTU6; in the data active = activity change below about -50%; inconclusive = mostly about -30% to -49%;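 also: -100% = wells without enzyme as full effect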
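ADP-Glo luminescence measured ADP generated by PI4K2A enzyme (4 ug/mL before mixing) with 1.2 mM PI substrate (pre-mix) and 300 microM ATP (pre-mix). Tris pH7.5 buffer with MgCl2, Triton X-100; 1 h reaction at ambient temperature.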
ADP-Glo interf – qHTS for Inhibitors of PI5P4K: ADP-Glo counter assay; shares compounds with PI5P4Ka inh; ADP-Glo detection counter-screen, luciferase luminescence, no enzyme; Potency, µM (top dose mostly 76.9 µM), for the others: at the highest dose activity change, negative = inhibition, usual class: inhibitors; 1,100 tested, under 10 active; AID 743285, 2014
The depositor's hits bear a star; i = inactive; ? = inconclusive; nt = no result shown. Only a selection was taken, and hits are over-represented in it overall. Unless noted, calls follow the shape of the dose curve; as a rule, active = well fitted curve in the direction sought with a large enough effect; inconclusive = small, poorly fitted or top-dose-only effect, or another doubt; inactive = no such curve, though single readings can be large; an effect the other way counts as inactive or inconclusive. Unless noted, % is scaled to controls: 0 for no effect and ±100 for the full control effect.

SMILES	Pin1 inhibitor	PI5P4Ka inh	Tb PGK inh	PI4K2A inh	others
COc1ccccc1CNc1nc(NCc2ccc(C)cc2C)c2sccc2n1	nt	nt	nt	0.4	ADP-Glo interf=-6.4%
COc1ccccc1Cc1c(-c2ccco2)nc2c(C)cc(Br)cn12	nt	-78.3*	nt	?	ADP-Glo interf=-4.0%
O=S(=O)(c1ccccc1)N1N=C(c2cccs2)CC1c1ccc(Br)cc1 (centres undefined)	3.8%	-54.6*	-3.9%	0.4	ADP-Glo interf=5.3%
C#CCOCCOCCOCCNc1nc(N2CCN(C(=O)CCCCCCCCCCNC(=O)Cn3cc(C[C@@H](C)O)nn3)CC2)nc(N2CCN(C(=O)CCCCCCCCCCNC(=O)[C@H](CO)n3cc(CCCSC)nn3)CC2)n1	18.2%	-2.9	-6.5%	-2.6
Cc1ccc(S(=O)(=O)N2CCCCC2)cc1C(=O)N1CCCCCC1	-8.9%	4.4	-9.5%	2.3
COCCNC(=O)c1cc(-c2ccccc2)sc1N	nt	-63.0*	nt	-3.3	ADP-Glo interf=-5.1%
O=C(NNC(=O)c1ccccc1-c1ccccc1C(=O)O)c1ccccc1	0.4%	3.7	-3.2%	-1.6
Cc1ccccc1NC(=O)Cc1nc(COC(=O)c2ccc(NC(N)=O)cc2)cs1	36.8%	-56.4*	9.8%	-2.9	ADP-Glo interf=-2.6%
COc1ccc(C2=CC3=C(Br)C(=O)C(C)(O)C(=O)C3=CO2)cc1 (centres undefined)	?	-83.3*	20µM*	?
COc1ccccc1CNc1nc(NCc2ccccc2)nc2ccsc12	nt	nt	nt	-0.4	ADP-Glo interf=-7.7%
O=C(Nc1nc(-c2ccco2)c(-c2ccco2)s1)c1ccc(F)cc1F	?	-64.0*	4.9%	?	ADP-Glo interf=-8.9%
O=C(Nc1nc(-c2ccccn2)cs1)C1CC(=O)N(c2ccc3c(c2)OCCO3)C1 (centres undefined)	?	-50.3*	-5.8%	-4.6	ADP-Glo interf=-4.1%
COc1cc(C(=O)Nc2scc(-c3ccc(Br)cc3)c2C(=O)O)cc(OC)c1OC	-18.5%	-97.8*	i	-3.4	ADP-Glo interf=1.7%
COc1ccc(NC(=S)NC(=O)/C=C/c2ccco2)c(OC)c1	?	-3.2	1.9%	3.3
COc1ccc(Cn2c(C)nc3c(c2=O)c2nc4ccccc4nc2n3Cc2ccco2)cc1	79.0%	-58.6*	?	-0.8	ADP-Glo interf=0.9%
Cc1cc(/C=C2\C(=N)N3N=C(C(C)C)SC3=NC2=O)c(C)n1-c1ccccc1	7.9%	-12.4	i	-7.2
COc1ccc(NC(=O)CN(C)C(=O)c2cccc(-n3cccc3)c2)cc1	?	-62.4*	?	-15.3	ADP-Glo interf=-3.0%
Cc1cc(N2CCN(C)CC2)nc2ccc(NC(=O)Nc3cccc(Cl)c3)cc12	?	nt	5.1%	0.7
CCN(Cc1ccccc1)c1nc2c(S(=O)(=O)c3ccccc3)nnn2c2ccc(Cl)cc12	31.3%	nt	-9.5%	3.3
CC(C)NC(=O)c1onc(CSc2ccccc2F)c1C(=O)O	-0.2%	-65.5*	i	5.3	ADP-Glo interf=0.3%
O=S(=O)(Nc1ccccc1N1CCCCC1)c1ccc(Cl)s1	2.9%	-54.8*	-6.3%	-8.1	ADP-Glo interf=4.0%
CCOC(=O)c1cnc2cc(C(F)(F)F)ccc2c1N1CCN(c2ccc(F)cc2)CC1	-1.3%	nt	5.7%	3.9
COc1cc(OC)c(NC(=O)C2CCN(S(=O)(=O)c3c(C)noc3/C=C/c3c(C)cc(C)cc3C)CC2)cc1Cl	1.9%	nt	i	-1.2
Cn1c(SCC(=O)Nc2ccc(C(=O)O)cc2)nc2scc(-c3ccccc3Cl)c2c1=O	-4.6%	-70.7*	-15.8%	1.4
O=C(CS(=O)Cc1ccco1)NC/C=C\COc1cc(CN2CCCCC2)ccn1 (centres undefined)	nt	nt	nt	-2.3
SMILES	Pin1 inhibitor	PI5P4Ka inh	Tb PGK inh	PI4K2A inh	others
CCn1ccc(NS(=O)(=O)c2ccc(N)cc2)nc1=O	nt	nt	nt	1.1
O=C1OC(c2cccs2)=N/C1=C\c1ccc(-c2ccccc2Cl)o1	?	nt	-3.9%	4.0
COc1cc(NC2=Nc3cccc4cccc2c34)cc(OC)c1OC	72.7%	-50.3*	-1.6%	1.5	ADP-Glo interf=-3.4%
COc1ccc2c(c1)cc(C(=O)N/N=C/c1c(O)c(C(=O)O)cc3ccccc13)n2C	?	-65.8*	-9.3%	-1.0
Cc1ccc(NC(=O)CN2C(=O)N/C(=C/c3ccc(C)o3)C2=O)cc1	?	-27.6	-9.3%	-17.2
COCCN(CC(=O)NCC1CCCO1)C(=O)CCC(=O)Nc1ccccn1 (centres undefined)	-1.9%	-51.5*	-0.8%	-8.1	ADP-Glo interf=0.9%
CC1(C)CCC(C)(C)c2cc([S+](=O)([O-])N3CCN([S+](=O)([O-])c4c(F)cccc4F)CC3)ccc21	10.7%	nt	nt	nt
Cc1ccc(NC(=O)c2cc(NC(=O)c3ccccc3C(=O)O)ccc2N2CCCCC2)cc1	?	-51.7*	8.4%	3.7	ADP-Glo interf=-3.4%
CN(C)S(=O)(=O)c1ccc(C(=O)Nc2cc3c(cc2C(=O)O)OCCCO3)cc1	0.3%	-50.3*	-8.1%	-3.3	ADP-Glo interf=-0.2%
COc1ccc2c(c1)c(CC(=O)OC/C=C(\C)CC/C=C(\C)CCC=C(C)C)c(C)n2C(=O)c1ccc(Cl)cc1	nt	nt	nt	-0.6
CCN(CC(=O)Nc1ccc(NC(C)=O)cc1)Cc1c(O)ccc2cc(Br)ccc12	-18.9%	-71.0*	2.2%	3.6	ADP-Glo interf=-5.2%
COc1cc2c(cc1OC)CN(C(=O)[C@H](C)N[C@@H](CCc1ccccc1)C(=O)O)[C@H](C(=O)O)C2	nt	nt	nt	-5.3
CC(=O)NC(c1cccs1)c1cc([N+](=O)[O-])c2cccnc2c1O (centres undefined)	11.1%	-72.6*	0.9%	-12.2	ADP-Glo interf=3.7%
O=C(O)c1ccc(Cl)c(S(=O)(=O)Nc2ccc3[nH]c(=O)[nH]c3c2)c1	-19.1%	-64.8*	-5.5%	0.2	ADP-Glo interf=4.8%
COc1cccc(C2CC(=O)N3CN(C4CCCCC4)CSC3=C2C#N)c1 (centres undefined)	-6.8%	nt	i	2.9
Cc1cc(C)c2nc(-c3ccccn3)cc(C(=O)Nc3ccc(S(=O)(=O)Nc4onc(C)c4C)cc3)c2c1	?	-66.0*	-15.6%	-3.2	ADP-Glo interf=-1.0%
COc1cccc(/C=N/Nc2ccc(C(=O)O)cc2)c1O	0.0%	-21.1	-0.5%	-73.0*
CC(CNC(=O)c1nnc(Cc2ccc(F)cc2)o1)c1ccccc1 (centres undefined)	-2.2%	nt	2.6%	0.2
Cc1cccc(NC(=O)CNC(=O)c2cccc(-n3cccc3)c2)c1C	-7.0%	-80.4*	?	-14.8	ADP-Glo interf=-9.7%
Cc1noc(C)c1C(=O)Nc1ccc(-n2ccc(C(F)(F)F)n2)cc1	?	?	-19.6%	-3.4	ADP-Glo interf=4.2%
COC(=O)c1ccc(/C=N/Nc2nc(-c3ccccc3)cs2)cc1	1.9%	-2.5	-3.7%	-0.9
COc1ccc(S(=O)(=O)N2CCCC(C(=O)Nc3cccnc3)C2)cc1Cl (centres undefined)	-1.8%	-50.2*	-6.2%	4.5	ADP-Glo interf=-5.7%
COc1ccc(Cc2c(-c3ccco3)nc3ccc(Br)cn23)c(C)c1	nt	-59.7*	nt	?	ADP-Glo interf=-6.0%
CCN(CC)C(=O)CC(c1cc(OC)c(OC)c(OC)c1)c1c(OC)cc(OC)c2c(-c3ccccc3)cc(=O)oc12 (centres undefined)	?	-56.0*	?	-5.3	ADP-Glo interf=2.7%
O=C(Oc1ccc(N(Cc2cccs2)C2=NS(=O)(=O)c3ccccc32)cc1)c1ccccc1Cl	-4.0%	-65.3*	-7.8%	-20.3	ADP-Glo interf=-0.3%
